Hits are enriched below; roughly 11% of the tested compounds scored in any of these assays.
Luciferase inh = blocks purified firefly luciferase enzyme activity. P08659. purified P. pyralis luciferase, luminescence, biochemical. AID 1347043. 2.5% of 76,000 active. Potency, µM (highest dose often 115 µM), hits mostly inhibitors; also: nearly all actives have a fitted effect of over 65% in size
Target sequence (P08659 whole entry, looked up): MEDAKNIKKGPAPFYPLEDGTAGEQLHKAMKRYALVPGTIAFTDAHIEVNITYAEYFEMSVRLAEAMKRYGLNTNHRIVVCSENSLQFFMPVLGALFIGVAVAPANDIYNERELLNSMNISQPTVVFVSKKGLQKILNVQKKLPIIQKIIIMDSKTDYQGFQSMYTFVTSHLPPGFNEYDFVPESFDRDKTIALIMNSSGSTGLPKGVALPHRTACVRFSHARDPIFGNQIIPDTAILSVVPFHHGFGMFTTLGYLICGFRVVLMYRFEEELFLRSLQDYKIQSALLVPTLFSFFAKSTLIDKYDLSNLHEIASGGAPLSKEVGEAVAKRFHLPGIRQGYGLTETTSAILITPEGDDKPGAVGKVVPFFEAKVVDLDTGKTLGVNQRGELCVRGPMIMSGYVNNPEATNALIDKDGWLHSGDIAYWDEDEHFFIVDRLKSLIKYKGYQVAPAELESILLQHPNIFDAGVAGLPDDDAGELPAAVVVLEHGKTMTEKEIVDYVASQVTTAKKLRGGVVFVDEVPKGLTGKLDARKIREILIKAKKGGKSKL
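Inhibitors were tested against purified firefly luciferase in a biochemical, low-substrate format (both substrates at 10uM) and luminescence measured with a CCD imager.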
NIH3T3 tox = kills NIH 3T3 cells | NIH 3T3 viability, CellTiter-Glo ATP luminescence, 48-72 h | Potency, µM (series often up to 96.7 µM), for inactives: top-dose activity change, negative = cytotoxicity, most hits filed as inhibitors | 4.3% of 94,000 active; also: nearly all actives have a fitted effect of over 55% in size
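NIH 3T3 cells at 400 cells/well received 23 nL of compound by pintool and were incubated 48 or 72 h at 37 °C. Viability was read as ATP-coupled CellTiter-Glo luminescence.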
HEK293 tox = HEK 293 cell cytotoxicity; HEK 293 viability, ATP luminescence (CellTiter-Glo), 48-72 h; Potency, µM (series often up to 115 µM), inactives show top-dose activity change, negative = cytotoxicity, actives largely listed as inhibitors; 6.6% of 94,000 active; also: nearly all actives have a fitted effect of over 60% in size
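Cytotoxicity was scored by loss of ATP-coupled luminescence (CellTiter-Glo) in HEK 293 cells. Compound treatment ran 48 or 72 hr at 37 degree Celsius, 5% CO2, 95% humidity.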
hNpr1 antagonist = antagonists of human natriuretic peptide receptor Npr1; P16066; HEK293 hNpr1 GloSensor cGMP, ANP-stimulated luminescence; Potency, µM (series often up to 46.3 µM), for the others: at the highest dose activity change, negative = inhibition, most hits filed as inhibitors; 1.6% of 76,000 active; calls by dose curve; also: nearly all actives have a fitted effect of over 60% in size
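Compound pre-incubated 30 min at room temperature on GloSensor-loaded HEK293 cells stably carrying hNpr1 and the pGS-40F cGMP biosensor. Stimulation uses hNppA at 0.1 nM final; luminescence is taken at baseline and 20 min post-agonist.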
* marks the source's active call; other numbers are inactive results; i = inactive; ? = inconclusive; · = not tested or not shown; ! = a repeat was not active; [ ] = remark or other dose. Unless noted, calls follow the shape of the dose curve; as a rule, active = well fitted curve in the direction sought with a large enough effect; inconclusive = small, poorly fitted or top-dose-only effect, or another doubt; inactive = no such curve, though single readings can be large; an effect the other way counts as inactive or inconclusive. % is scaled to controls: 0 for no effect and ±100 for the full control effect; potency is read from the fitted curve at half-maximal effect.

SMILES	Luciferase inh	NIH3T3 tox	HEK293 tox	hNpr1 antagonist
Cc1ncsc1C(=O)N1CCC2(CC1)OC(=O)N(Cc1cccnc1)C2(C)c1ccccc1 (stereo not drawn)	i	22µM*	i	4%
Cc1cc(C)cc(C(=O)N2CCc3[nH]nc(C(=O)N(C)C)c3C2)c1	i	-15%	-25%	-11%
Cc1ccc(C2=NC3(CCN(C(=O)c4cc(F)ccc4Cl)CC3)ON2)cc1	?	?	?	-15%
CC(C)(C)c1csc(NC(=O)C2CC(=O)N(c3n[nH]c4cccc(F)c34)C2)n1 (stereo not drawn)	i	?	45µM*	-18%
O=C(Cc1ccc(Cl)cc1)N1CCC(c2n[nH]c(=O)n2-c2ccccc2)CC1	i	32µM*	-2%	10%
CS(=O)(=O)N1CCC(C2CCN(C(=O)c3ccc[nH]c3=O)C2)CC1 (stereo not drawn)	i	-6%	i	2%
COc1ccc(Nc2ccnc(N3CCN(C(=O)NC4CCCC4)CC3)n2)cc1	·	?	45µM*	·
COc1ccc(Cn2c(-c3ccc(Cl)cc3)nc(C)c(CCO)c2=O)cc1F	i	?	45µM*	0%
O=C(c1ccc(CNc2nccc(-c3cccnc3)n2)cc1)N1CCCCC1	i	50µM*	40µM*	-10%
O=C1NCCCC[C@]12C[C@H](CO)[C@H](c1ccco1)N2[S+](=O)([O-])c1ccccc1	·	?	i	·
C=CCOc1cccc(-c2nc(C(=O)Nc3ccccc3)cs2)c1	?	?	?	1%
COCCn1ncc(N2CCCC(CC(=O)NCCC3=CCCCC3)C2)cc1=O (stereo not drawn)	i	-8%	-15%	3%
CN(C)C(=O)N1CCN(C(=O)c2nc3cccnc3n(C3CC3)c2=O)CC1	·	-23%	-28%	·
COc1ccc(N2CCN(c3nc(C(=O)NCc4ccccc4C)cs3)CC2)cc1	i	?	28µM*	-28%
O[C@@H]1C[C@@H](c2nc(-c3ccc4c(c3)OCO4)no2)N(CCCc2ccccc2)C1	35µM*	?	?	-4%[70.6 µM]
COCCc1ccc(OCc2ccccc2-c2cc(C)n[nH]c2=O)cc1	i	i	2%	-2%
COc1ccc(CN2CC(COc3ccccc3)Oc3ncccc3[S+]2(=O)[O-])cc1 (stereo not drawn)	·	?	22µM*	·
Cc1cccc(C)c1-c1nc(C(=O)NCc2ccsc2)n2ccccc12	i	?	?	-2%
Cc1ccc(NC(=O)N2CCCC(Cn3c(C4CC4)nc4cccnc43)C2)cc1 (stereo not drawn)	i	?	-12%	5%
O=C(NCCN1CCCCC1)c1ccc(-c2ccc(N3CCCCC3)nc2)cc1	?	20µM*	?	-3%
O=[S+]1([O-])NCC2(CCN(Cc3ccc(OC(F)(F)F)cc3)CC2)Nc2ccccc21	i	?	40µM*	1%
c1ccc(-c2ccccc2CN[C@@H]2C[C@@H]3CO[C@H](c4ccccc4)C[C@@H]3C2)cc1	·	18µM*	?	·
O=C(NCc1cccnc1)c1nc(-c2ccccc2)cc2[nH]ccc12	i	?	89µM*	-3%[70.6 µM]
Cc1ccc(NC(=O)c2cc3n(n2)CC(c2ccc4c(c2)OCO4)OC3)cc1F (stereo not drawn)	i	-26%	40µM*	?
CC(=O)N1CCC2(CC1)OC(=O)N(Cc1ccccc1)C2(C)c1ccccc1 (stereo not drawn)	i	25µM*	-23%[172 µM]	-1%[70.6 µM]
SMILES	Luciferase inh	NIH3T3 tox	HEK293 tox	hNpr1 antagonist
COc1ccc(Cn2c(C3CCN(C(=O)c4ccc(C)cc4C)CC3)n[nH]c2=O)cc1	i	-17%	1%	0%
COC1CN(c2ccc(C)cc2)C12CCN(C(=O)Cc1ccccc1)CC2 (stereo not drawn)	i	?	?	0%
COc1ccc(-c2ccccc2NC(=O)C2CCCN(Cc3c(O)cccc3OC)C2)cc1 (stereo not drawn)	i	?	20µM*	?
C[S+](=O)([O-])N1CCC(Cn2ccc3c(N4CCOCC4)nc(-c4cccnc4)cc32)CC1	i	7.1µM*	-18%	-7%
Cc1ncc2n1C(=O)N(C1CCN(Cc3ccccc3)CC1)C2	i	?	100µM*!	7%[70.6 µM]
COc1ccc(S(=O)(=O)N2CCCC(Cc3noc(-c4cccnc4)n3)C2)cc1 (stereo not drawn)	i	?	?	?
CC(C)CCNC(=O)c1c(OCC2CC2)cc(=O)n2c1CCCCC2	i	35µM*	?	-1%
COc1ccc2cc(C(=O)N3CCC4(CC3)CC(C(=O)N3CCOCC3)N(C)C4)[nH]c2c1 (stereo not drawn)	i	-17%	-13%	-3%
CN1C(=O)C2(CCN(C(=O)c3cccc(Br)c3)C2)c2ccccc21 (stereo not drawn)	i	?	35µM*	-15%
COc1ccc(Nc2ccnc(N3CCN(C(=O)C4CCCC4)CC3)n2)cc1	·	?	28µM*	·
Cc1ccc(NC(=O)N2CCC(n3cnnc3C3CC3)C2)c(Cl)c1 (stereo not drawn)	i	-12%	-1%	-7%
Cc1cccc(N2Cc3c(NC4CCCC4)ncnc3N(C)CC2=O)c1	·	?	-19%	·
CC(=O)N1CCN(C(=O)C2CCN(C(=O)c3ccc(-c4cccs4)cc3)CC2)CC1	·	?	-15%	·
CC(=O)N[C@@H]1C=C[C@@H](c2c(C)nn(-c3ccc(C)c(Cl)c3)c2C)C1	?	79µM*	?	?
COCCNC(=O)[C@@H]1Cc2cn(Cc3ccncc3)c3cccc(c23)[C@H](CC(C)C)N1	i	45µM*	45µM*	-3%[70.6 µM]
N#Cc1cccc(S(=O)(=O)N[C@H]2[C@H](O)[C@H](O)C[C@@H]2c2ccc(C(F)(F)F)cc2)c1	i	-5%[138 µM]	-15%[172 µM]	1%[70.6 µM]
Cc1cnc(C(=O)N[C@@H]2CCC[C@@H]2C(=O)N2CCN(c3cccc(C)c3C)CC2)cn1	i	-33%	?	1%
CCOc1ccccc1CN1CCCCCNC(=O)CC1c1ccccc1 (stereo not drawn)	i	?	?	4%
CCOc1ccccc1NC(=O)Nc1cccc(-c2ccc(N3CCCC3)nn2)c1	6.3µM*	-25%	-22%	-24%
COc1ccc2[nH]c3c(c2c1)CCNC31CCN(C(=O)c2ccc(C)nc2)CC1	i	-11%	79µM*	1%
CCOc1ccc(CC(=O)NC2CCN(c3cc(-c4cccs4)[nH]n3)C2)cc1 (stereo not drawn)	i	16µM*	45µM*	0%
COc1ccccc1Nc1ccnc(N2CCN(C(=O)NC3CCCC3)CC2)n1	·	32µM*	45µM*	·
COc1cc(OC)cc(C(=O)NC2CCN(c3cc(-c4ccccc4)[nH]n3)CC2)c1	i	?	?	0%
O=C1N(CC2CCOCC2)CCOC12CCN([S+](=O)([O-])c1cccs1)CC2	i	?	-19%[172 µM]	-2%[70.6 µM]
CC(=O)N[C@H]1C[C@@H](Cc2cc(CN3CCCCC3)on2)C1(C)C	i	?	-21%[172 µM]	-2%[70.6 µM]
SMILES	Luciferase inh	NIH3T3 tox	HEK293 tox	hNpr1 antagonist
CN1CCOc2c(C(=O)NCCc3cnc[nH]3)cc(-c3ccccc3)cc21	i	79µM*	?	0%[70.6 µM]
CCc1nc(C)c(C(=O)Nc2nn(C)c3cccc(N4CCOC4=O)c23)o1	i	i	-6%	1%
O=C(C1CC1)N1CCC(C(=O)N2CCCC(c3nc4ccncc4[nH]3)C2)CC1 (stereo not drawn)	·	-7%	i	·
CC(C)[S+](=O)([O-])N1CCC2OCCN(Cc3ccccc3F)C(=O)C2C1 (stereo not drawn)	i	i	?	4%[70.6 µM]
O=C(NCC12CCCC=C1N(CC1CC1)C(=O)CC2)C1CCOCC1 (stereo not drawn)	·	-14%	-8%	·
COc1ccccc1Nc1ccnc(N2CCCC(C(=O)NCCc3ccccc3F)C2)n1 (stereo not drawn)	·	?	35µM*!	·

Source: PubChem
